About 83,000 compounds went through this panel and 20% of them were active in at least one assay; those are over-represented in the sample as a whole.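 Method: cells in 96-well plates; compound added at one concentration; 48 h incubation; percent growth measured; values under 10 scored active.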 Values without a mark were called inactive. The source made the active and inactive calls.

What all share (assay): NCI-60 one-dose screen, 48 h (100 = growth as untreated, 0 = no growth, -100 = all killed)
Settings in all cases: 10 µM

Test [1] deals with SR leukemia.
Test [2] has as its system RPMI-8226 leukemia.
Test [3] deals with OVCAR-8 ovarian.
Test [4] relates to OVCAR-5 ovarian.
The subject of test [5] is OVCAR-4 ovarian.
Test [6] concerns SK-OV-3 ovarian.
Test [7] has as its system IGROV1 ovarian.
The subject of test [8] is OVCAR-3 ovarian.
Test [9] has as its system HS 578T breast.
Test [10] relates to NCI/ADR-RES ovarian.
In test [11] the test system is T-47D breast.
Test [12] concerns BT-549 breast.
In test [13] the test system is MDA-MB-435 melanoma.
Test [14] relates to SW-620 colon.
Test [15] deals with MCF7 breast.
The test system of test [16] is HCT-116 colon.
For test [17], the system named is KM12 colon.
For test [18], the system named is HCC-2998 colon.

In the case of `C/C(=N\NC(=S)N1CCCC1)c1ccccn1`, the growth in test [1] is 6.59% (active); in test [2], 12.9%; in [3], 11.1%; in [4], 40.3%; in [5], 3.92% (active); in test [6], 26.5%. The growth in [7] was -3.85% (active); in [8], 23.8%; in test [9] it was 31.8%; in test [10], -5.31% (active); in test [11], 18.3%; in test [12] it was 28.1%. The growth in test [13] is 19.2%; in test [14], 22.6%; in [15], 14.2%; in [16], 22.3%; in test [17], 17.4%.
On to `COc1ccc(/C=C2\CCC3C(CCCC34OCCO4)C2=O)cc1` (stereo not drawn), for which the growth was 35.5% in test [1]; 81.2% in test [2]; 97.2% in test [3]; 91.7% in [4]; 100% in test [5]; 97.1% in test [6]. The growth is 83% in [7]; 75% in test [8]; 106% in test [9]; 75.8% in test [10]; 75.4% in test [11]; 88.4% in [12]. The growth in test [13] is 29.9%; in test [14] it was 75.6%; in test [15] it was 70.6%; in test [16], 92.4%; in [17] it was 67.7%.
On to `O=[N+]([O-])c1ccc(-c2nc(-c3ccccc3)c(-c3ccccc3)n2-c2ccccc2)cc1`, for which the growth in test [1] is 4.19% (active); in test [2], -20.3% (active); in test [3], 26.7%; in [4] it was 91.5%; in test [5], 24.7%; in test [6], 55.5%. Besides, the growth is -29.1% (active) in [7]; 40.2% in test [8]; 20.5% in [9]; 5.77% (active) in [10]; 21.6% in [11]; 36.5% in test [13]. The growth was 48.8% in test [14]; 19.6% in [15]; 33.2% in test [16]; -36.9% (active) in test [18]; 37% in [17].
For the compound `COc1cc(-c2n/c(=C\c3c(O)[nH]c4ccccc34)cc3c2=Nc2ccccc2-3)cc(OC)c1OC`, the growth in test [1] is 8.26% (active); in test [2], 25.5%; in test [3], 11.3%; in [4], 46.4%; in test [5] it was 26.8%; in [6], -9.66% (active). Also, the growth was 44.3% in [7]; -16.6% (active) in test [8]; 3.83% (active) in [9]; 4.78% (active) in [10]; 51.7% in test [11]; 6.59% (active) in [12]. Besides, the growth is 33.4% in test [14]; 3.28% (active) in test [15]; 3.38% (active) in test [16]; -20.4% (active) in test [18]; 5.99% (active) in test [17].
As to `Cc1[nH]nc2c(=S)[nH]c(=O)[nH]c12`, the growth is 113% in test [1]; 101% in test [2]; 99.1% in [3]; 99.4% in test [4]; 99.6% in [5]; 109% in test [6]. Also, the growth in test [7] is 111%; in [8] it was 110%; in test [9] it was 105%; in test [10] it was 100%; in [11], 104%; in [12], 98.1%. Also, the growth was 102% in test [13]; 103% in test [14]; 94% in test [15]; 105% in test [16]; 107% in test [17].
In the case of `CCC(CCNc1cc(OC)cc2cccnc12)CN1C(=O)c2ccccc2C1=O` (stereo not drawn), the growth was 109% in test [1]; 95.1% in test [2]; 109% in [3]; 111% in test [4]; 16.9% in test [5]; 95.7% in [6]. In addition, the growth is 113% in test [7]; 106% in test [8]; 177% in test [9]; 89.9% in test [10]; 32.7% in test [11]; 107% in [13]. Besides, the growth in [14] is 135%; in test [15] it was 31.1%; in test [16], 99.5%; in [18] it was 105%; in [17] it was 99%.
Take `Cc1ccc(NC(=O)/C=N/O)cc1C`: the growth in test [1] is 87%; in test [2], 96.6%; in test [3] it was 98.6%; in [4], 96.9%; in test [5], 85.2%; in test [6], 81.3%. In addition, the growth was 117% in [7]; 87% in test [8]; 95.7% in [9]; 112% in [10]; 76.4% in [11]; 91.6% in test [12]. Moreover, the growth was 100% in test [14]; 61.5% in test [15]; 98.1% in test [16]; 116% in test [18]; 104% in test [17].
For the compound `O=C(O)CCCCSCCCCC(=O)O`, the growth in test [1] is 87.6%; in test [2], 97.9%; in test [3] it was 106%; in test [4], 122%; in test [5] it was 113%; in test [6], 98.7%. Moreover, the growth was 97.9% in [7]; 109% in [8]; 104% in test [9]; 109% in test [10]; 86.7% in test [11]; 110% in [12]. Further, the growth in test [14] was 111%; in test [15], 97.5%; in test [16] it was 108%; in test [18], 106%; in test [17], 110%.
As to `Cc1cc(=O)oc2cc(OCc3cn(CC(O)CO)nn3)ccc12` (stereo not drawn), the growth in test [1] is 97.9%; in test [2], 92.9%; in test [3], 103%; in test [4], 113%; in test [5], 116%; in test [6] it was 100%. Also, the growth in test [7] was 107%; in test [8] it was 117%; in test [9], 27%; in [10] it was 105%; in [11], 86.8%; in test [12] it was 97.5%. In addition, the growth was 116% in test [13]; 74% in test [14]; 109% in test [15]; 98.8% in test [16]; 111% in test [17].
